In PubChem BioAssay (NCATS):
Results filed as inconclusive are left out. Entries that show only a call come without a potency. Unmarked numbers belong to inactive results. Activity calls are given as the source filed them. Calls come from the whole dose curve; as a rule, active = well fitted inhibition curve with a large enough effect; inconclusive = small, poorly fitted or top-dose-only effect; inactive = no such curve, though single readings can be large or run the other way.

What follows are molecules tested on Zika virus NS2B-NS3 protease (unlinked complex) (assay: Primary screen GU Rhodamine qHTS for Zika virus inhibitors: Unlinked NS2B-NS3 protease assay (AID 1347159; note: nearly all actives have a fitted effect of over 60% in size)). Settings: Recombinant ZIKV NS2B-NS3 protease, Rhodamine110 substrate fluorescence; series mostly up to 107 µM.
How it was run: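 Enzyme 25 nM in Tris-HCl pH 8.0 + 0.01% Tween 20; compounds up to 114 microM, 15 min RT dark; + Rhod110 substrate 1.5 microM; read t0 and 15 min; delta fluorescence → % inhibition → 4-parameter Hill fit.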
In the case of O=C(O[C@H]1[C@@H]2C=CO[C@@H](O[C@@H]3O[C@H](CO)[C@@H](O)[C@H](O)[C@H]3O)[C@@H]2[C@@]2(CO)O[C@@H]12)c1ccc(O)c(O)c1, the Potency was “inactive”. CCC(=O)O[C@]1(C(=O)CCl)[C@@H](C)C[C@H]2[C@@H]3C[C@H](F)C4=CC(=O)C=C[C@]4(C)[C@@]3(F)[C@@H](O)C[C@@]21C was tested, and the Potency was “inactive”. C[C@@H]1O[C@@H](O[C@H]2[C@H](OC(=O)C34CCC(C)(C)CC3C3=CCC5C6(C)CC(O)C(O[C@@H]7O[C@H](CO)[C@@H](O)[C@H](O)[C@H]7O)C(C)(C(=O)O)C6CCC5(C)C3(CO)CC4)O[C@H](C)[C@H](O)[C@@H]2O)[C@H](O)[C@H](O)[C@H]1O[C@@H]1OC[C@@H](O)[C@H](O)[C@H]1O (some centres not stated) was tested, and the Potency was “inactive”. With Cc1cn2c(N)c(Cl)cc(C(=O)NCC3CCN(CC(C)C)CC3)c2n1 the Potency was “inactive”. For CC(C)c1nc(N(C)S(C)(=O)=O)nc(-c2ccc(F)cc2)c1/C=C/[C@@H](O)C[C@@H](O)CC(=O)O, the Potency was “inactive”. Cc1[nH]cnc1C1CCN(c2nc3cccc4c3n2CCC4=O)CC1 was tested, and the Potency was “inactive”. C[C@@H]1O[C@@H](O[C@@H]2[C@@H](O)[C@H](O[C@@H]3[C@@H](O)[C@@H](O)[C@H](O[C@H]4[C@H](OC(=O)[C@]56CCC(C)(C)C[C@H]5C5=CCC7[C@@]8(C)C[C@H](O)[C@H](O[C@@H]9O[C@H](C(=O)O)[C@@H](O)[C@H](O)[C@H]9O)[C@@](C)(CO)C8[C@H](O)C[C@@]7(C)[C@]5(C)CC6)OC[C@H](O)[C@@H]4O)O[C@H]3C)OC[C@H]2O)[C@H](O)[C@H](O)[C@H]1O (some centres not stated) was tested, and the activity change, negative = inhibition was 20.7% [at 19.1 µM].
